Screening results as filed in PubChem BioAssay.
A selection: hits, their analogues and other compounds. The true share with any hit is near 4.6%.
GAA850 FXN act = FXN promoter activators, primary screen, cell-based, luciferase luminescence, HEK293 lucGAA850 | HEK293 lucGAA850 FXN promoter luciferase reporter, 24 h; percent of 10 µM SAHA response | activation, % at 6 µM | 360,000 compounds, 0.56% hits;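 active = activation above the average of all compounds screened plus 3 SD, cutoff fixed separately per campaign, cut at about 7.5% in these data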
AHR act = AHR activators, primary screen, cell-based, luminescence, luciferase reporter, human. Aryl hydrocarbon receptor (Homo sapiens), P35869. activation, % at 5 µM. AHR-responsive luciferase reporter cells. 320,000 compounds, 2.5% hits; in the data active = activation above about 47%
Target sequence (P35869 whole entry, looked up): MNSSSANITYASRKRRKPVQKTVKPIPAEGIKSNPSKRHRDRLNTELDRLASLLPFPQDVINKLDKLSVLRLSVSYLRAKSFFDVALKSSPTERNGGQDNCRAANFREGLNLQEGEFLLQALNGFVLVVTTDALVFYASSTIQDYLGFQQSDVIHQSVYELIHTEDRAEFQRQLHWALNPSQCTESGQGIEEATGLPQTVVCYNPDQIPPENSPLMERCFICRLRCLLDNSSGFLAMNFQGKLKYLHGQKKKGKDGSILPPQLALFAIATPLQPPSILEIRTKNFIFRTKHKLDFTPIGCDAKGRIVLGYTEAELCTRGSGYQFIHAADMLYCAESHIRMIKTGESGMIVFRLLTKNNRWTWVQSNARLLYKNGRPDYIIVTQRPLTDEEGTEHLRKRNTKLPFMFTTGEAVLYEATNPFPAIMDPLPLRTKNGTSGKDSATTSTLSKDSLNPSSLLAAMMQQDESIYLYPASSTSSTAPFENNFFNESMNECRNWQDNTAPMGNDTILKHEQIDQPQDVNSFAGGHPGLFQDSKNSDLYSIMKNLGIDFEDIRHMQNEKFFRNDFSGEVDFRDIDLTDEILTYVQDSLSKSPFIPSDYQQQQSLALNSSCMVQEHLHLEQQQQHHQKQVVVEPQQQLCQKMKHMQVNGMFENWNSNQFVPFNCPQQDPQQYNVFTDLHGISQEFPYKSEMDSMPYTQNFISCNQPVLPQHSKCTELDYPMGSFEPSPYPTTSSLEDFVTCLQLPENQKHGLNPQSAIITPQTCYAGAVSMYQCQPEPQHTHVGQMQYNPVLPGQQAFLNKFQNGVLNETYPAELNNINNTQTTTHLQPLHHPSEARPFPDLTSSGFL
HSF1 inh = HSF1 inhibitors in luciferase reporter cells, primary screen, cell-based, NIH3T3, luminescence. NIH3T3-HGL HSE-luciferase, MG132-induced, luminescence 8 h; stronger effect = lower value. activity change, negative = inhibition, % at 7.5 µM (by protocol). 300,000 compounds, 0.77% hits. AID 2098, 2009;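 active = more than half of replicate wells show activity change below -50%, luminescence cut by over half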;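 note: luciferase reports HSF-1 transcriptional activity via heat shock element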
HSF1 activator = HSF-1 activators, primary screen, NIH3T3-HGL cells, MG132 stress, luminescence, single point | NIH3T3-HGL HSF-1 luciferase reporter, 8 h; 100% = twice DMSO control signal | activation, % at 9 µM | 300,000 compounds, 1.7% hits | AID 504408, 2011;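 active = mean replicate activation of at least 50% with a set share of replicates each reaching 50%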
Hits are given with their value; i = inactive; nt = not tested or not shown.

SMILES	GAA850 FXN act	AHR act	HSF1 inh	HSF1 activator
COc1ccc(Oc2ccc(/C=C/C(=O)c3ccc(O)cc3)cc2[N+](=O)[O-])cc1	i	i	i	77
CC(CN(C)C)CN1c2ccccc2Sc2ccccc21 (stereo unspecified)	i	i	nt	nt
CCC(C)(C)NC(=O)CN(Cc1ccccc1)C(=O)CCC(=O)Nc1nccs1	i	i	i	i
Cc1ccc2c(C(=O)CN3CCN(C(=O)c4ccco4)CC3)c(C)[nH]c2c1	i	53	i	i
O=C(COc1ccc(Br)cc1Br)NC1CCCC1	i	i	i	i
Cc1nn(-c2ccccc2)nc1C(=O)Nc1ccc2[nH]ncc2c1	i	52	i	i
CC1CCN(C(=O)c2ccc(S(=O)(=O)N3CCCCCC3)cc2)CC1	i	i	nt	nt
Cn1c(C(=O)O)c(CC(=O)Nc2ccc3c(c2)OCCO3)c2ccccc21	i	i	-66	i
OC(COc1c(F)cc(Br)cc1F)CN1CCN(c2ccc(F)cc2)CC1 (stereo unspecified)	i	i	-87	i
CCNC(=S)N(CCN(C)C)Cc1cc2cc(OCC)ccc2[nH]c1=O	i	i	i	i
O=C1/C(=C/c2ccccn2)SC(=S)N1c1cccc(O)c1	i	i	i	i
CCC1(C)N=C(N)Nc2nc3cc(C)c(C)cc3n21 (stereo unspecified)	i	i	i	70.7
CCc1c(O)cc2n(c1=O)-c1ccc(Cl)cc1C2(C)C	i	i	i	i
COc1ccc(C(C(=O)NC2CCCC2)N(C(=O)c2snc(-c3ccc(F)cc3)c2N)c2cccc(F)c2)cc1 (stereo unspecified)	i	i	i	i
Cc1cc(OCC(O)CN2CCN(C)CC2)ccc1C(C)C (stereo unspecified)	i	i	i	i
CC(Sc1nc2ccccc2s1)C(=O)Nc1nnc(C(C)C)s1 (stereo unspecified)	i	i	-63	i
O=C(Nc1ccc(O)cc1)C1CCCN1S(=O)(=O)c1ccc(F)cc1 (stereo unspecified)	i	79	i	i
O=C(Oc1cccc2cccnc12)c1ccco1	i	i	i	i
CCn1c(COc2ccc(Cl)cc2)nnc1SCC(=O)Nc1ccc2c(c1)OCCO2	i	i	i	i
Cc1cccc(OCC(=O)Nc2nnc(-c3ccco3)s2)c1	i	i	i	i
CN=c1scc(-c2ccccc2F)n1/N=C/c1ccc[nH]1	i	i	-87	i
CC(=O)Nc1ccc(S(=O)(=O)Nc2cccc(C(=O)NC(C)(C)C)c2)cc1	i	i	i	i
COc1ccc(-c2cc(-c3ccccc3)c(C#N)c(S(C)=O)n2)cc1 (stereo unspecified)	i	i	i	146
CCOc1cc(N2CCOCC2)c(OCC)cc1NC(=O)COc1ccc2ccc(=O)oc2c1	nt	i	i	i
COC(=O)c1ccc(COn2nnc3ccccc32)cc1	i	i	i	59
SMILES	GAA850 FXN act	AHR act	HSF1 inh	HSF1 activator
Clc1ccccc1-c1nnc2sc(-c3ccc4c(c3)OCO4)nn12	i	56	i	i
Cn1ccnc1C1CCCCN1C(=O)c1cc(COc2ccc(F)cc2Cl)on1 (stereo unspecified)	i	i	-77.5	i
O=C(O)C1CCCCC1C(=O)Nc1cccc(C(=O)N2CCCCC2)c1 (stereo unspecified)	i	i	-56.1	i
O=S(=O)(/N=C(\c1ccccc1F)N1CCCCC1)c1ccccc1	i	i	i	i
CC(C)(C)n1nnnc1C(c1cccc(C#N)c1)N1CCCc2ccccc21 (stereo unspecified)	i	i	i	i
Nc1ccc(Nc2ccccc2N)cc1	i	i	i	i
COc1cccc(NC(=O)Nc2nnc(Cc3ccccc3F)s2)c1	i	i	-67	i
CO/N=C/NC(=O)c1ccc([N+](=O)[O-])c(CS(=O)(=O)c2ccc(Cl)cc2)c1	i	i	i	i
COc1cccc(CNC(=O)Cn2nc(C)c3c(C)n(-c4ccc(C)cc4)nc3c2=O)c1OC	i	i	i	i
Cc1c(C(=O)Nc2ccc3c(c2)OCCO3)cnn1C	i	i	-61	i
CCN(CC)C(=S)SCC(=O)Nc1nc(=O)c2ccccc2s1	i	i	-70	i
O=C1NC(c2cccs2)Nc2ccccc21 (stereo unspecified)	i	52	i	i
COC(=O)[C@@]1(Cc2ccccc2)[C@H]2C(=O)N(C)C(=O)[C@H]2[C@H]2CN(C)C(=NCc3ccccc3)N21	i	nt	nt	nt
Cc1ccc(NC(=O)CN2C(=O)N/C(=C/c3ccc(N4CCOCC4)cc3)C2=O)cc1	i	58	i	i
O=C(Nc1cccc(O)c1)c1cnn2cccnc12	i	50	i	i
COc1ccc(S(=O)(=O)N2CCc3ccccc32)cc1C(=O)Nc1ccc(NC(C)=O)cc1	i	i	nt	nt
COc1cc(/C=N/NC(=O)C(Cc2c[nH]c3ccccc23)NC(=O)OCC(C)C)cc([N+](=O)[O-])c1OCc1ccccc1 (stereo unspecified)	i	64	i	i
Cc1ccc(NC(=O)c2ccc(C(C)(C)C)cc2)cc1[N+](=O)[O-]	i	i	i	i
